The panel holds about 83,000 compounds, 20% with a hit somewhere; the sample as a whole holds those more often.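 Single-dose data. Exposure time 48 hours. Values below 10 considered active.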 Unmarked numbers belong to inactive results. Activity calls are given as the source filed them.
System: MDA-MB-468 breast
Assay: NCI-60 one-dose screen, 48 h (100 = growth as untreated, 0 = no growth, -100 = all killed)

Compound	growth (30 µM)	growth (50 µM) [%]
CC(C)(C)c1cc(NC(=O)Cc2ccc(-c3cnc4cc(-c5cnn(CCN6CCOCC6)c5)ccc4n3)cc2)no1	-1.53% (active)	
CC1(C)OB(c2ccc(Cn3cc(F)c(=O)[nH]c3=O)cc2)OC1(C)C		13
O=c1[nH]cc(F)c(=O)[nH]1		58.6

From PubChem BioAssay (NCI)
